ChEMBL document CHEMBL3988442, “University of Dundee, Small-Polar-MMV Screening Library” (2021)
Screen size: about 85,000 compounds; about 440 (0.52%) showed an effect of 50% or more. Many of the other results were omitted from the sample, so strong results are more common in it than they were.

Experiment: In vitro enzyme assay to detect hydrolysis of chlorophenol red-beta-D-[…] directly proportional to the number of Toxoplasma stably expressing beta-galactosidase
Assay type: functional, organism-based, Toxoplasma gondii
Design: scale not given: in the data most compounds retested in dose-response had high values

| Compound | Percent Effect (50 µM) | Percent Effect (10 µM) |
| --- | --- | --- |
| O[C@@H]1CN(Cc2ccccc2)C[C@@H]1O | 8.775% |  |
| Cc1oc(C(C)C)cc1C(=O)N1CCN(c2cnn(C)c(=O)c2)CC1 |  | 15.5% |
| O=C(C1CC1)N1CCC(Oc2cccnc2)C1 (stereo unspecified) | 1.461% |  |
| CCS(=O)(=O)CCC(=O)Nc1cccc(F)c1 | 5.162% |  |
| CN(CCOCCO)CCOc1ccc(F)cc1 | 15.3% |  |
| CC(C)NC(=O)Nc1nc2c(s1)CN(C(=O)NCc1cccs1)CC2 |  | 56.34% |
| Cn1cncc1C(N)CO (stereo unspecified) | -9.765% |  |
| CC(C)NC(C1CCNCC1)[C@H]1C[C@H](O)C1 (stereo partly specified) | 23.17% |  |
| O=C(O)C(F)(F)F.O=C1COC2(CCN(S(=O)(=O)C3CC3)CC2)CN1c1cccnc1 |  | 59.25% |
| Cc1ccccc1-n1cnnc1SCCOCC1CCCO1 (stereo unspecified) |  | -4.234% |
| CC(C)NC(=O)NCCn1cnc(C2CCCC2)cc1=O |  | 7.593% |
| O=C1COc2ccc(S(=O)(=O)N3CCOCC3)c3c2N1CCC3 |  | -24.36% |
| Cc1nnsc1CN(C)C(=O)c1ccccc1 | 22.64% |  |
| CC(=O)NCCNC(=O)c1cc(Cl)c(Cl)n1C | -20.76% |  |
| O=C(O)C(F)(F)F.O=C([C@@H]1CCO[C@@H]2CCN(Cc3ccc(F)cc3)C[C@H]21)N1CCCCO1 |  | 73.44% |
| CCn1nc(C)c(NC(=O)c2cc(NC(=O)C(C)C)n(C)n2)c1C |  | 1.116% |
| CCNc1ncc2c(n1)CN(c1ccc(Cl)cc1)C2=O |  | 65.79% |
| CCC(C)(CC)NC(=O)Nc1cnn(CCOC)c1 | -4.406% |  |
| COc1ccc(S(=O)(=O)N2CCN(C)CC2)c(C)c1C | 5.644% |  |
| CCO[C@@H]1COCC[C@H]1NC(=O)c1cncn1C | 0.586% |  |
| Cn1ncc(C(=O)N2CCOCC2)c1Cl |  | 29.02% |
| CC(C)[C@H](N)C(=O)N1CCC(C2CCOCC2)CC1 | 8.319% |  |
| Cc1nc(C2CCCN2CC(=O)NCCc2ccsc2)no1 (stereo unspecified) |  | 7.324% |
| CSCC(CCO)NC(=O)c1coc2ccccc12 (stereo unspecified) | -6.179% |  |
| c1ccc(-c2cc[nH]n2)nc1 | -7.989% |  |

| Compound | Percent Effect (50 µM) | Percent Effect (10 µM) |
| --- | --- | --- |
| Cc1nc2ccc(C(=O)N3CC(O)C3)cc2nc1C | -4.584% |  |
| CCCc1nc(NCCCO)c2c(n1)c(C)nn2CC |  | 3.108% |
| CC1(c2ccccc2)CCCN(Cc2cncn2C2CCCC2)C1 (stereo unspecified) |  | 64.76% |
| CS(=O)(=O)NCC(=O)NCc1cnn2ccccc12 | -11.78% |  |
| COc1ccc(C(=O)NCc2cnn(C)c2C)o1 | -4.523% |  |
| Cc1c(S(=O)(=O)N2CCOCC2)cc2c(C)cc(=O)n3c2c1CCC3 |  | 70.37% |
| COC1CCN(C(=O)c2cccc(F)c2C)C1 (stereo unspecified) | 32.95% |  |
| Cn1cc(N2CC3(CCN(Cc4nccs4)CC3)OCC2=O)cn1.O=C(O)C(F)(F)F |  | 66.73% |
| CNC(=O)c1cccc(NC(C)C(=O)NCC(C)C)c1 (stereo unspecified) | -5.14% |  |
| Cc1nscc1C(=O)OCCC(=O)NC(C)C | -12.79% |  |
| O=C(Nc1ccc2c(c1)OCO2)N1CCOCC1 | -3.838% |  |
| CCN1CCN(S(=O)(=O)c2cnc(NC(C)=O)s2)CC1 |  | -3.243% |
| O=C1NCCN(C(=O)c2ccc(Br)o2)C1c1cccs1 (stereo unspecified) | 99.65% |  |
| CCC(=O)NC1CCCN(Cc2ccc(NC(C)=O)cc2)C1 (stereo unspecified) |  | 8.052% |
| Cc1cccc(N2Cc3nc(N4CCC(C)CC4)ncc3C2=O)c1 |  | 14.75% |
| CCN1CCCN(C(=O)c2ccccc2COC)CC1 | 3.121% |  |
| CC(C)(C)C(=O)CCN1CCCCC1 | 28.4% |  |
| COc1c(CNC2CCOc3c(Cl)cccc32)c(C)nn1C.Cl (stereo unspecified) |  | -5.172% |
| Cn1nnc2c1C(COCC1CC1)CN(C(=O)Cc1cccs1)C2 (stereo unspecified) |  | 56.28% |
| COCCNC(=O)CCC1CCN(CCCSC)CC1 | 11.51% |  |
| COc1ccc(-c2cc(CNc3ncnc4c3CCNCC4)no2)cc1 |  | 5.898% |
| COCC(=O)NCc1nn(CCN2CCCC2)c(=O)c2ccccc12 |  | 94.96% |
| CC(C)(C)OC(=O)NCCCOC1CCNCC1 | 10.6% |  |
| Cc1cc(C(=O)NCc2c(C)nn(C)c2C)nc(N2CCOCC2)n1 |  | 20.1% |
| CN(C)c1cc(CNC(=O)c2cnccn2)ccn1 |  | 21.24% |

| Compound | Percent Effect (50 µM) | Percent Effect (10 µM) |
| --- | --- | --- |
| COc1ccccc1Nc1nc2c(C)nn(C)c2c(=O)n1C |  | 9.981% |
| CCC(=O)c1cccc(OC)n1 | 98.31% |  |
| CC1CCN(c2ncc3c(n2)CN(c2ccc(F)cc2)C3=O)CC1 |  | 19.77% |
| CCOCCC(=O)Nc1ccnn1-c1ccc(Cl)cc1 |  | -1.702% |
| NCCc1n[nH]c(=O)n1-c1ccc2c(c1)OCO2 | -0.07643% |  |
| CN(C)C(=O)CNC(CO)c1ccc(Cl)c(F)c1 (stereo unspecified) | 52.18% |  |
| c1ccc(COCc2nc(C3CCCNC3)no2)cc1 (stereo unspecified) | -2.705% |  |
| CCN(CC)S(=O)(=O)c1cc2c3c(c1)c(C)cc(=O)n3CCC2 |  | 17.21% |
| O=C(COc1ccc(F)cc1)Nc1ccon1 | -3.156% |  |
| CC(C)c1nc2c(n1C)CCN(Cc1cccc(C(N)=O)c1)C2 |  | -1.993% |
| CC(=O)Nc1ncc(S(=O)(=O)Nc2cccc(F)c2)s1 |  | 67.14% |
| CC(NC(=O)c1ccc(Br)cc1)C(=O)N1CCOCC1 (stereo unspecified) | -8.67% |  |
| COc1ccccc1-c1ccccc1CC1(C(=O)O)CCNCC1 |  | 8.204% |
| c1ccc(OCC2CC3(CCN(Cc4ccncc4)CC3)CO2)nc1 (stereo unspecified) |  | -2.51% |
| O=C(NCCN1CCOCC1)c1cc(-c2ccccc2Cl)[nH]n1 |  | -1.617% |
| COc1cccc(-c2noc(C3CCN(Cc4ccccc4C)C3)n2)c1.Cl (stereo unspecified) |  | 42.09% |
| NC(=O)CN1CCCN(C(=O)c2ccc(Br)o2)CC1 | -5.913% |  |
| CCOCCCNc1cc(C)nn2cnnc12 |  | 66.33% |
| CC(C)C(N)C1(CO)CCC1 (stereo unspecified) | -14.82% |  |
| CCC(C)NCCOC (stereo unspecified) | -11.32% |  |
| CC(c1cccnc1)N(C)C(=O)c1ccccc1C#N (stereo unspecified) | -2.098% |  |
| O=C(NC1CCNC1)C1CCC1 (stereo unspecified) | 7.426% |  |
| NCC(=O)N1CCCC(CCc2ccc(F)c(F)c2)C1 (stereo unspecified) | 39.41% |  |
| CN(C)CCCNCC1CCOC(C)(C)C1 (stereo unspecified) |  | 15.27% |
| Cc1ccc(C(=O)Nc2c(C(=O)N(C)C)nn(C)c2C)cc1 |  | 18.52% |

| Compound | Percent Effect (50 µM) | Percent Effect (10 µM) |
| --- | --- | --- |
| COCc1ccccc1C(=O)N1CCCC(c2cc(C)[nH]n2)C1 (stereo unspecified) |  | -0.6285% |
| CN(C)CC1CN(Cc2nc(-c3cccnc3)no2)CCO1 (stereo unspecified) |  | 12.35% |
| CCNc1nc(-c2cccnc2)c(-c2ccnc(NS(C)(=O)=O)n2)s1 |  | -26.67% |
| CC(C)(C)Nc1nc(-c2cccnc2)c(-c2ccnc(NCCO)n2)s1 |  | 85.15% |
| NCC(CO)Cc1ccc(F)c(F)c1 (stereo unspecified) | 20.05% |  |
| CCN(C1CC1)S(=O)(=O)c1ccc(OC)c(C(N)=O)c1 | -4.702% |  |
| CC(=O)Nc1nc2c(s1)CCCC2 | -6.719% |  |
| O=S(=O)(c1ccc2c(c1)OCCO2)N1CCCNCC1 | 3.594% |  |
| NC(=O)c1ccc(CNC2CC2)c(F)c1 | -8.127% |  |
| OC1(CNCCOCc2ccc(Cl)cc2)CCCNC1 (stereo unspecified) | 57.1% |  |
| CC(C)c1cc(NC(=O)c2ccc([S+]([O-])C(C)C)cc2)[nH]n1 (stereo unspecified) |  | 54.78% |
| Cn1cccc1CNCC1CCCn2cc(C(C)(C)C)nc21 (stereo unspecified) |  | 2.504% |
| O=C(NCC(O)C1CC1)c1cccnc1C(F)(F)F (stereo unspecified) | -5.668% |  |
| CC(=O)Nc1ncc(S(=O)(=O)Nc2ccccc2)s1 |  | 62.69% |
| CN1CCN(Cc2nccn2C)[C@H]2CS(=O)(=O)C[C@H]21 | 0.771% |  |
| CCOCCNc1nc(-c2ccncc2)nc2c1CCNCC2 |  | -6.442% |
| NCC(CO)Cc1ccsc1 (stereo unspecified) | -1.079% |  |
| CCc1cc(=O)[nH]c(-c2ccc(NCCc3ccc(O)cc3)nc2)n1 |  | 56.82% |
| COc1ccc(N2Cc3nc(N4CCCC4)ncc3C2=O)cc1Cl |  | -14.31% |
| CC(=O)Nc1ccccc1CN | -1.882% |  |
| Cc1ccc(C(=O)Nc2cc(C(C)C)n[nH]2)cn1 |  | -1.588% |
| Cc1cc2c(cc1S(=O)(=O)N1CCCC(N)C1)OCO2 (stereo unspecified) | 6.23% |  |
| CC(=O)Nc1ncc(S(=O)(=O)Nc2ccccc2F)s1 |  | 61.48% |
| COc1cccc(COCC(=O)N2CCCC(n3cncn3)C2)c1 (stereo unspecified) |  | 5.194% |
| COCc1nn(Cc2ccccc2Cl)c(=O)o1 | 10.13% |  |

| Compound | Percent Effect (50 µM) | Percent Effect (10 µM) |
| --- | --- | --- |
| COCCn1cncc1CN1CCCC(C)(c2ccccc2)C1 (stereo unspecified) |  | 0.6483% |
| CNc1ncc2c(n1)CN(Cc1ccc(Cl)cc1)C2=O |  | -51.17% |
| CN(C)CCCN(CCC#N)C(=O)c1ccccn1 | 5.806% |  |
| OCc1ccccc1CC1CCNCC1 | 2.025% |  |
| Cc1nn(C)c(C)c1CN(C)C(=O)c1cc(NC(=O)C2CC2)n(C)n1 |  | 51.38% |
| CC(=O)N1CCN(c2ncnc3cc4c(cc23)OCCO4)CC1 |  | 56.5% |
| NCC(O)c1cccc2ccccc12 (stereo unspecified) | 36.71% |  |
| Cn1cc(-c2cnc(N3CCCC3)nc2)cc1C(=O)O |  | -6.676% |
| O=C(NC1CCCc2[nH]c(=O)ccc21)c1cc(Br)c[nH]1 (stereo unspecified) | 33.46% |  |
| CCn1nc(C)c2ncnc(NCCCn3ccnc3)c21 |  | 9.36% |
| CSc1ccc(CN2C[C@@H]3CC[C@@](O)(c4ccc(C)cn4)[C@@H]3C2)cc1 |  | 14.14% |
| NCC1(NS(=O)(=O)c2cccc3nonc23)CCCC1 | -3.738% |  |
| CCCc1cc(=O)[nH]c(-n2nc(-c3cccs3)cc2N)n1 |  | 36.6% |
| O=C(c1ccc(Br)cn1)N1CCC(n2ccnn2)CC1 | 0.6699% |  |
| CCNc1ncc(C(=O)N2CCCCC2)s1 | 3.681% |  |
| CCN(Cc1nonc1C)C(=O)Cn1nc(C(F)(F)F)cc1C1CC1 |  | 53.8% |
| Cc1ccc(C(=O)N2CCN(c3nccs3)CC2)o1 | 7.068% |  |
| Cn1cc(CN2C[C@@H]3COC[C@H](C(=O)Nc4cccnc4)[C@@H]3C2)cn1.O=C(O)C(F)(F)F.O=C(O)C(F)(F)F |  | 79.48% |
| COc1ccc(CN)nc1 | 5.444% |  |
| CCn1nc(C)c(C(C)NC(=O)c2cccc(NCC(=O)O)c2)c1C (stereo unspecified) |  | -6.268% |
| Cc1cccc(CC(=O)NCC2CCCNC2)c1 (stereo unspecified) | -6.216% |  |
